{"source": "the supplement of paper PMC11001985", "note": "Values without a mark were called inactive.", "data": [{"compound": "C#CCNC(=O)CCSSCCC(=O)NCCc1ccc(C=O)c(C=O)c1", "experiment": "lysine labeling ratio R10:1 (500 µM / 50 µM probe), SILAC-ABPP in living cells; higher = lower intrinsic lysine reactivity toward the probe, active = 2 or less", "details": "HeLa; probe concentrations 500 vs 50 µM", "method": "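Living HeLa cells (SILAC light/heavy) in PBS at room temperature were labeled with 50 µM versus 500 µM of the lysine-reactive, reductant-cleavable probe OPA-S-S-alkyne (SILAC labeling time not stated). Probe-modified peptides were CuAAC-biotinylated, captured on neutravidin and eluted with DTT/IAA, then quantified by LC-MS/MS. R = median peptide ratio per lysine (500/50 µM), combined over 3 forward and 3 reverse SILAC replicates. Ratios are capped at 20; R < 2 = hyper-reactive.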", "values": [{"target": "DDX5 (lysine site: K236) (UniProt P17844)", "lysine labeling ratio R10:1": 2.34}, {"target": "PDCD6IP (lysine site: K48) (UniProt Q8WUM4)", "lysine labeling ratio R10:1": 2.93}, {"target": "MSN (lysine site: K400) (UniProt P26038)", "lysine labeling ratio R10:1": 3.75}, {"target": "UniProt P23352 (lysine site: K279)", "lysine labeling ratio R10:1": 3.78}, {"target": "UniProt P17612 (lysine site: K48)", "lysine labeling ratio R10:1": "1.56 (active)"}, {"target": "TXNRD1 (lysine site: K245) (UniProt Q16881)", "lysine labeling ratio R10:1": 7.79}, {"target": "GPI (lysine site: K447) (UniProt P06744)", "lysine labeling ratio R10:1": 2.73}, {"target": "LMO7 (lysine site: K1456) (UniProt Q8WWI1)", "lysine labeling ratio R10:1": "1.37 (active)"}, {"target": "UniProt Q9HAB3 (lysine site: K437)", "lysine labeling ratio R10:1": 2.11}, {"target": "STMN1 (lysine site: K119) (UniProt P16949)", "sequence (P16949 whole entry)": "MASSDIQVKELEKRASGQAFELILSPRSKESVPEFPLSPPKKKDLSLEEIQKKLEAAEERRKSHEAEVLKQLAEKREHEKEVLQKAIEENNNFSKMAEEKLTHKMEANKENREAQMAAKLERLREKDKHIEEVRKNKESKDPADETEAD", "lysine labeling ratio R10:1": "1.62 (active)"}, {"target": "GNS (lysine site: K502) (UniProt P15586)", "sequence (P15586 whole entry)": "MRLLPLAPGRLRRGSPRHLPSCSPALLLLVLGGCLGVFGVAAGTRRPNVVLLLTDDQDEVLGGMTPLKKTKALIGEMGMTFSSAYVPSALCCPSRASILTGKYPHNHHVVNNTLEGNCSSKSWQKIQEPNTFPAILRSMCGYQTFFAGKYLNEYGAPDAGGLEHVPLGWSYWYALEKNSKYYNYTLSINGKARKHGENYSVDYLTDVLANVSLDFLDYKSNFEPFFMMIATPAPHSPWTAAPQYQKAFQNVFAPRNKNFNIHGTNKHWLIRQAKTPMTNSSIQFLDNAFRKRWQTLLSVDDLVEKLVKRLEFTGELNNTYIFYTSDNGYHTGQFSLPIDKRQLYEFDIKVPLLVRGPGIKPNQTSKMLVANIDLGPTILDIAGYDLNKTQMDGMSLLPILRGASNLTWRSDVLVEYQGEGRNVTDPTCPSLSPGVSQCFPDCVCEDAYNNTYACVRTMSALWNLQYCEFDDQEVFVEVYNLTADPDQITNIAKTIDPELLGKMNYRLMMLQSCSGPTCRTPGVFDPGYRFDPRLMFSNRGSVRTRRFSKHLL", "lysine labeling ratio R10:1": "0.59 (active)"}, {"target": "CALD1 (lysine site: K605) (UniProt Q05682)", "lysine labeling ratio R10:1": 3.32}, {"target": "UniProt P61106 (lysine site: K193)", "lysine labeling ratio R10:1": 3.57}, {"target": "GPC1 (lysine site: K338) (UniProt P35052)", "lysine labeling ratio R10:1": 7.36}, {"target": "SLC3A2 (lysine site: K299) (UniProt P08195)", "lysine labeling ratio R10:1": 6.33}, {"target": "UniProt Q9UHN6 (lysine site: K1177)", "lysine labeling ratio R10:1": 6.32}, {"target": "FBL (lysine site: K131) (UniProt P22087)", "lysine labeling ratio R10:1": 2.15}, {"target": "CADM1 (lysine site: K93) (UniProt Q9BY67)", "lysine labeling ratio R10:1": 4.95}, {"target": "IGF2R (lysine site: K2338) (UniProt P11717)", "lysine labeling ratio R10:1": "1.29 (active)"}, {"target": "XRCC6 (lysine site: K299) (UniProt P12956)", "lysine labeling ratio R10:1": "1.09 (active)"}, {"target": "LTF (lysine site: K476) (UniProt P02788)", "lysine labeling ratio R10:1": "0.862 (active)"}, {"target": "HNRNPU (lysine site: K697) (UniProt Q00839)", "lysine labeling ratio R10:1": "0.915 (active)"}, {"target": "FASN (lysine site: K1704) (UniProt P49327)", "sequence (P49327 whole entry, looked up)": "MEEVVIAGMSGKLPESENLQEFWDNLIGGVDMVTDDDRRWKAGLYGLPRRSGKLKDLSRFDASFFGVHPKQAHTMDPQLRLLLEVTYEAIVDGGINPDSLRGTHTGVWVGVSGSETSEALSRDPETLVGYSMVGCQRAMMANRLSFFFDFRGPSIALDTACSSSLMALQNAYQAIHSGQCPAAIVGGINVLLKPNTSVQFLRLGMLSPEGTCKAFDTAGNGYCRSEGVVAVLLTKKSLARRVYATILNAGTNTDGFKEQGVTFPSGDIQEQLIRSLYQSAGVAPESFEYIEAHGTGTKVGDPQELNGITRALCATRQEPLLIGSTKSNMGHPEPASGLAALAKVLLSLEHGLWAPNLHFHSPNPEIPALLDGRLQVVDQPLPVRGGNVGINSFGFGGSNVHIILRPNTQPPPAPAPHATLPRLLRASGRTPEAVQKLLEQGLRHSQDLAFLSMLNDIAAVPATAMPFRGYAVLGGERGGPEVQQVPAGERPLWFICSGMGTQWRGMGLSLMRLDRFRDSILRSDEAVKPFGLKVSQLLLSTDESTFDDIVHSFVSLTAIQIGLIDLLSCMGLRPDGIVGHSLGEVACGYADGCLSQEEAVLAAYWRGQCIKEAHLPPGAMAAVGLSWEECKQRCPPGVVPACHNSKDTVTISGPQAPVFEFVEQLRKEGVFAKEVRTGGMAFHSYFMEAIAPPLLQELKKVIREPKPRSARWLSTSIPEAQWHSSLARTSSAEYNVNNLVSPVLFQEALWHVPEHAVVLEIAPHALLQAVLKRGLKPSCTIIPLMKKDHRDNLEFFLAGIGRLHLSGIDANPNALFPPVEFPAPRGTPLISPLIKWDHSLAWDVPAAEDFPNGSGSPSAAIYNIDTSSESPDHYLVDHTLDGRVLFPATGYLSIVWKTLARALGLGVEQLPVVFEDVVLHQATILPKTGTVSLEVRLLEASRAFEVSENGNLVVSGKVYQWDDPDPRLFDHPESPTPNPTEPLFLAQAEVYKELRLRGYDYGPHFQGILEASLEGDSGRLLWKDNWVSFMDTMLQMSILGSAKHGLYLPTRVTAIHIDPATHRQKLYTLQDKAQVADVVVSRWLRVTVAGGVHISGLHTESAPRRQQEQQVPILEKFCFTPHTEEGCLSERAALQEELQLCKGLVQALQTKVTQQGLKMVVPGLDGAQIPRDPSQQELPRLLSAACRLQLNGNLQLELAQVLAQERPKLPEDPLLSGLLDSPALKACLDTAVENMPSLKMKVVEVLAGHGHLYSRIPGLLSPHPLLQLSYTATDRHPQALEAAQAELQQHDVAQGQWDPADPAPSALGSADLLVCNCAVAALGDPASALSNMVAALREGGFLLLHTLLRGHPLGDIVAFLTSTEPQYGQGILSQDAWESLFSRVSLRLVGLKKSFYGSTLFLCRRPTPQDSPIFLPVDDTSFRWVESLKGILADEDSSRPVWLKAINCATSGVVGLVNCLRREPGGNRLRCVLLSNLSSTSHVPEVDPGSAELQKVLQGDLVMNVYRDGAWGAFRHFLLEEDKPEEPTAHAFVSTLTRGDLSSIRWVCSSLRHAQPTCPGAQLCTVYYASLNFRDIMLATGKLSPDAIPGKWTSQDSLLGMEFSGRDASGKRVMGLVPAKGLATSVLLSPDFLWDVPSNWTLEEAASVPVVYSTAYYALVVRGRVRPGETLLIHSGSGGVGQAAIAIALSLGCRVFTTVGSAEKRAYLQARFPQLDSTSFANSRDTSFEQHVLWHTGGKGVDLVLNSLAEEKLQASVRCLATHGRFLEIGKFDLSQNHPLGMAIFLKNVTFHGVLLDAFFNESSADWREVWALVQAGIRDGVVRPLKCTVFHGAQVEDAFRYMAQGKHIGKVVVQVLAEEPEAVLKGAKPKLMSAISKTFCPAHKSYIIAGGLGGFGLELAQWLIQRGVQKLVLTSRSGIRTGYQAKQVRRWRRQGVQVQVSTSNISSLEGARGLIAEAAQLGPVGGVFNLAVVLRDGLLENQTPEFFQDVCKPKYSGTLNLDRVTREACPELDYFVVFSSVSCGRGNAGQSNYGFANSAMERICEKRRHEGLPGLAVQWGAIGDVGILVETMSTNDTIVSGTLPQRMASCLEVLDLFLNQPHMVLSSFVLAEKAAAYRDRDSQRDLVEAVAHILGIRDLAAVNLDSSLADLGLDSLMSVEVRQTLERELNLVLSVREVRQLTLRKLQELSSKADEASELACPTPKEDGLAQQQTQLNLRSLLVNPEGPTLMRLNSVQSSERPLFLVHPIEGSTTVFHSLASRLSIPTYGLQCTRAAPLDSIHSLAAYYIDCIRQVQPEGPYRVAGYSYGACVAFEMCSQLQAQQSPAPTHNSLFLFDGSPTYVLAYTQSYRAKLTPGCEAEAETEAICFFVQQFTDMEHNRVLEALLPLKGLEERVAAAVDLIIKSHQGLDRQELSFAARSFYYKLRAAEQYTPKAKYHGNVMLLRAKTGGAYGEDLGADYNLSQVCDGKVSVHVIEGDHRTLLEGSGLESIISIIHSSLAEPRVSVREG", "lysine labeling ratio R10:1": 2.46}, {"target": "HNRNPA1 (lysine site: K350) (UniProt P09651)", "lysine labeling ratio R10:1": 3.42}, {"target": "FN1 (lysine site: K269) (UniProt P02751)", "lysine labeling ratio R10:1": 9.87}, {"target": "UniProt P61978 (lysine site: K198)", "lysine labeling ratio R10:1": "1.88 (active)"}, {"target": "PFAS (lysine site: K639) (UniProt O15067)", "lysine labeling ratio R10:1": "1.58 (active)"}, {"target": "FBLN1 (lysine site: K187) (UniProt P23142)", "sequence (P23142 whole entry)": "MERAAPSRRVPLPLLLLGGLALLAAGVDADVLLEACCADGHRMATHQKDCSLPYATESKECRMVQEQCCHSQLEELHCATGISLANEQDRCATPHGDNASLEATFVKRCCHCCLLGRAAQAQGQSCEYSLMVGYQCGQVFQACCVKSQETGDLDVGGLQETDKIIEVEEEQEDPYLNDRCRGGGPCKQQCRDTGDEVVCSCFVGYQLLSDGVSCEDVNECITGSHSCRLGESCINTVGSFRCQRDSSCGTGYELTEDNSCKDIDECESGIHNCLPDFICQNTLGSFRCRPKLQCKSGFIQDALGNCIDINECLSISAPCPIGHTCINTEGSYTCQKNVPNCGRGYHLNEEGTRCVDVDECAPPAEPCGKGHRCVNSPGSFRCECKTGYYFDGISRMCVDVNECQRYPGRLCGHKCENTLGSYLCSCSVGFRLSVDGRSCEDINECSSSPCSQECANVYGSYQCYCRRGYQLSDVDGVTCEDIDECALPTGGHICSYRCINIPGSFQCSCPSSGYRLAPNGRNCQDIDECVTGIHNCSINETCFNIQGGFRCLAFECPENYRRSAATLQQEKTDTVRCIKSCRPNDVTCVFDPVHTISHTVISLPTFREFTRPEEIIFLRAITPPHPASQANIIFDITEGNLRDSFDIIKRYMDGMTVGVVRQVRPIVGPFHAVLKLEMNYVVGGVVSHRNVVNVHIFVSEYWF", "lysine labeling ratio R10:1": 2.05}, {"target": "UniProt Q16352 (lysine site: K290)", "sequence (Q16352 whole entry)": "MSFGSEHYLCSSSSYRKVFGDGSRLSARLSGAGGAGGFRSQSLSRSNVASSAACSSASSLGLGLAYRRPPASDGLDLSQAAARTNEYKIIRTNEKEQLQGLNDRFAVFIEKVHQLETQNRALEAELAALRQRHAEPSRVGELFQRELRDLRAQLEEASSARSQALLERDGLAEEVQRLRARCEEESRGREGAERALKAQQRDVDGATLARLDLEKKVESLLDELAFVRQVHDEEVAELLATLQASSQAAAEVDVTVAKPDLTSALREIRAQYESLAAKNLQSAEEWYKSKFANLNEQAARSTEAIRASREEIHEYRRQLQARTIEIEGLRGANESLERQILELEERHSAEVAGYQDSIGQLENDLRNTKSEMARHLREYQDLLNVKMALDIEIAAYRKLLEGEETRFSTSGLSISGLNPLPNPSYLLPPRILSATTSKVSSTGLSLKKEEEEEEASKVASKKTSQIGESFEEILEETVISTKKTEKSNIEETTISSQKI", "lysine labeling ratio R10:1": "1.71 (active)"}, {"target": "IDH2 (lysine site: K384) (UniProt P48735)", "lysine labeling ratio R10:1": 3.48}, {"target": "CCT3 (lysine site: K78) (UniProt P49368)", "lysine labeling ratio R10:1": 4.07}, {"target": "SLC25A4 (lysine site: K245) (UniProt P12235)", "lysine labeling ratio R10:1": "1.72 (active)"}, {"target": "ASPH (lysine site: K609) (UniProt Q12797)", "lysine labeling ratio R10:1": "1.47 (active)"}, {"target": "CKAP4 (lysine site: K339) (UniProt Q07065)", "lysine labeling ratio R10:1": "1.14 (active)"}, {"target": "LRP1 (lysine site: K646) (UniProt Q07954)", "lysine labeling ratio R10:1": "1.92 (active)"}, {"target": "SPTBN1 (lysine site: K1063) (UniProt Q01082)", "lysine labeling ratio R10:1": 7.24}, {"target": "INSR (lysine site: K511) (UniProt P06213)", "lysine labeling ratio R10:1": 2.12}, {"target": "ITGA1 (lysine site: K259) (UniProt P56199)", "lysine labeling ratio R10:1": 4.65}, {"target": "PLOD2 (lysine site: K358) (UniProt O00469)", "lysine labeling ratio R10:1": 2.23}, {"target": "UniProt P35908 (lysine site: K580)", "sequence (P35908 whole entry)": "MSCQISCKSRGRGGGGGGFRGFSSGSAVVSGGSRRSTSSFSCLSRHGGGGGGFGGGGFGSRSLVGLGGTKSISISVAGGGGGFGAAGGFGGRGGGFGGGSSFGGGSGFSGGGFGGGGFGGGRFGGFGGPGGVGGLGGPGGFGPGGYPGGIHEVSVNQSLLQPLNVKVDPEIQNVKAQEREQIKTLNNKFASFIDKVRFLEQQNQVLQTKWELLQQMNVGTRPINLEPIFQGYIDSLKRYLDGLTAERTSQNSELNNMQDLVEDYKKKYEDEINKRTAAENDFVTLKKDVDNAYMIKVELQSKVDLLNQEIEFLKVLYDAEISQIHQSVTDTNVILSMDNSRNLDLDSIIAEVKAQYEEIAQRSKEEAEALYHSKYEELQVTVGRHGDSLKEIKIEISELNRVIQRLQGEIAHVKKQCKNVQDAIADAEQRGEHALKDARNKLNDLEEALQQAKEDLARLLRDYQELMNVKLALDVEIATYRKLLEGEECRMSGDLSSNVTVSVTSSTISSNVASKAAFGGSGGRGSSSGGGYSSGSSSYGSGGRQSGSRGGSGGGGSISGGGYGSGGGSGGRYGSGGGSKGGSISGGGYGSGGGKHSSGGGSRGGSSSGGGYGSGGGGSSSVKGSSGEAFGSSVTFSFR", "lysine labeling ratio R10:1": 5.72}]}]}
